# Source: PubChem BioAssay
# HP1b binding inh = HP1-beta chromodomain-methylated histone interaction inhibition; AlphaScreen HP1-beta / biotin-H3K9me3 peptide binding; 0.56% of 390,000 active; Potency, µM (titrated, usually from 114 µM), for the others: top-dose activity change, negative = inhibition, hits mostly inhibitors; P83916; also: potency is read from the fitted curve at half-maximal effect; nearly all actives have a fitted effect of over 70% in size
#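 HP1-beta protein (50 nM final) preincubated 30 min at room temperature with biotinylated H3(1-18)K9me3 peptide (50 nM) in PBS pH 7.4, 0.01% Tween-20, then compound added for 30 min. AlphaScreen streptavidin donor/nickel chelate acceptor beads (10 ug/mL final), 30 min dark, luminescence read.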
# PLK1 PBD block = inhibitors of human PLK1 polo-box domain binding; Potency, µM, inactives show max response, negative = inhibition, most hits filed as inhibitors; P53350; 2.8% of 360,000 active; Plk1 PBD binding of FITC phosphopeptide, fluorescence polarization; also: potency is read from the fitted curve at half-maximal effect; series mostly up to about 57 µM; % is scaled to controls: 0 for no effect and ±100 for the full control effect; nearly all actives have a fitted effect of over 65% in size
# JMJD2A Tudor inh = inhibitors of human JMJD2A Tudor domain; Potency, µM (top dose mostly 114 µM), without a hit: at the top dose activity change, negative = inhibition, most hits filed as inhibitors; AID 504339; AlphaScreen JMJD2A-Tudor / H3K4me3 peptide binding; 4.4% of 390,000 active; O75164; also: potency is read from the fitted curve at half-maximal effect; % is scaled to controls: 0 for no effect and ±100 for the full control effect; nearly all actives have a fitted effect of over 50% in size
# BAZ2B block = inhibitors of human BAZ2B bromodomain. 4.4% of 360,000 active. AlphaScreen BAZ2B-H3K14Ac peptide displacement. AID 504333. Potency, µM (highest dose often 114 µM), inactives show at the highest dose activity change, negative = inhibition, usual class: inhibitors. Q9UIF8; also: potency is read from the fitted curve at half-maximal effect; % is scaled to controls: 0 for no effect and ±100 for the full control effect; nearly all actives have a fitted effect of over 60% in size
#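 BAZ2B 50 nM plus b-H3(5-23)K14Ac 50 nM, PBS pH 7.4/0.01% Tween-20, 30 min RT; compound added (max 110 uM), 30 min RT; streptavidin donor/Ni-chelate acceptor beads 10 ug/mL final, 20 min dark; AlphaScreen read.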
# PI5P4K alpha inh = blocks human PI5P4K alpha kinase activity | 1.2% of 330,000 active | PI5P4Kalpha enzyme, ADP-Glo luminescence, 60 min; stronger effect = lower value | AID 652105 | max response, % | P48426; active = max response of -50% or lower; inconclusive = between -30% and -50%; inactive = -30% or higher; also: value at the top dose of about 77 µM; % is scaled to controls: 0 for no effect and ±100 for the full control effect
# Target sequence (P48426 whole entry, looked up): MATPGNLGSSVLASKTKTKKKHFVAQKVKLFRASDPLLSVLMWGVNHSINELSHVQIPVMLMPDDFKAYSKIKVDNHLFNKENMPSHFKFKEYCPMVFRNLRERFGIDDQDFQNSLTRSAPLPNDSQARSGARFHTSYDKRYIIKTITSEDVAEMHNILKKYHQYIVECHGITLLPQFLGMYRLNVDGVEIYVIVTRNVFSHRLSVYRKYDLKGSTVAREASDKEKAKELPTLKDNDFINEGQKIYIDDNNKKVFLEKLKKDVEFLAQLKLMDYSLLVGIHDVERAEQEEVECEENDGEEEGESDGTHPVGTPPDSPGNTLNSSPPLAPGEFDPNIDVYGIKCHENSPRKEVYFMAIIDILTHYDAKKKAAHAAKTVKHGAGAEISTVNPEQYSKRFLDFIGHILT
#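 Luminescence from ADP-Glo served as readout of PI5P4Kalpha activity in a qHTS format. Reaction: enzyme, substrate, compound, ATP at 5 microM final, 60 min at RT.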
# G9a inh = blocks human histone lysine methyltransferase G9a. G9a H3K9 monomethylation, AlphaScreen, 2 h. Potency, µM (highest dose often 102 µM), for the others: at the top dose activity, negative = inhibition, hits mostly inhibitors. 8.8% of 350,000 active. AID 504332; also: potency is read from the fitted curve at half-maximal effect; % is scaled to controls: 0 for no effect and ±100 for the full control effect; nearly all actives have a fitted effect of over 75% in size
# Target sequence (Q96KQ7 913-1193 limits assumed): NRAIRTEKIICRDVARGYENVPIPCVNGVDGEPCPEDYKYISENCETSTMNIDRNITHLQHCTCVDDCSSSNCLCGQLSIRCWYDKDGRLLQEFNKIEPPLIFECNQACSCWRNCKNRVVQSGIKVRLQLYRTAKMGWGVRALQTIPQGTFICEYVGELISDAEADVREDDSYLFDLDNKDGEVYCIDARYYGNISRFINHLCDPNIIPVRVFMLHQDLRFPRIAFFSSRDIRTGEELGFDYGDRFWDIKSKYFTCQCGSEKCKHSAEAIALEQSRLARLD
#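 AlphaScreen read-out: biotin-H3K9 peptide (500 nM) methylation by 20 nM enzyme with 20 uM SAM, 2 h at room temperature after 15 min compound preincubation; anti-monomethyl H3K9 antibody plus donor/acceptor beads, 10 min dark.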
# An asterisk follows results filed as active; u = inconclusive; x = no result shown; [ ] = remark or other dose. Shown are actives, neighbours in structure and some others; about 12% of the full set was active somewhere. Unless noted, calls follow the shape of the dose curve; as a rule, active = well fitted curve in the direction sought with a large enough effect; inconclusive = small, poorly fitted or top-dose-only effect, or another doubt; inactive = no such curve, though single readings can be large; an effect the other way counts as inactive or inconclusive.
SMILES,HP1b binding inh,PLK1 PBD block,JMJD2A Tudor inh,BAZ2B block,PI5P4K alpha inh,G9a inh
CCN(CCC(=O)Nc1cc(OC)cc(OC)c1)Cc1ccccc1,30%,-1%,-11%[57.1 µM],10%,9,45µM*
Cc1ccc(C2=NN(C(=O)CSc3nnnn3C)C(c3ccco3)C2)cc1 (stereo unspecified),18%,-2%,-17%,-8%,4,0.89µM*
O=C(OCC#CCSc1nnc(-c2ccccc2F)o1)c1ccc(F)cc1,x,x,70%,x,x,x
O=C(NCC(c1ccco1)N1CCCC1)c1ccccc1Sc1ccc(C(F)(F)F)cc1[N+](=O)[O-] (stereo unspecified),-29%,-7%,u,u,2,10µM*
COc1cccc(-n2nnnc2SCC(=O)Nc2ccccc2OC)c1,39%,-1%,-7%,-9%,0,28%
O=C1/C(=C/c2ccc(O)cc2)SC(=S)N1CC1CCCO1 (stereo unspecified),-22%,94%,u,u,0,u
C=C1C(=O)OC2C1CCC(C)=C1C(=O)C3OC3(C)C12 (stereo unspecified),83%,19µM*,-18%,x,1,x
CCOc1ccc(CNc2nc3ccccc3n2C)cc1,36%,-4%,-12%,-1%,-1,x
Cc1cc(C)cc(N=c2c([N+](=O)[O-])nn(-c3cccc(Cl)c3)n2O)c1,-33%,-1%,u,u,x,40µM*
O=C(Cc1ccc(NC(=O)C2CCCN(C(=O)c3ccccc3)C2)cc1)Nc1ccc(C(=O)N2CCOCC2)cc1 (stereo unspecified),63%,-14%,-7%,x,6,x
O=[N+]([O-])c1ccc(O)c(C2=NNC(c3ccccc3F)C2)c1 (stereo unspecified),0%[57 µM],u,u,-31%,-14,40µM*
CC(=O)NC(CCS(C)(=O)=O)C(=O)Nc1cc(C)on1 (stereo unspecified),45%,-3%,-8%,-3%,0,-3%[59 µM]
COc1cccc(/C=C/c2ccccn2)c1O,9%,27µM*,-6%[11.4 µM],0%,3,-4%
O=C(NCC(c1cccs1)N1CCOCC1)c1cc([N+](=O)[O-])ccc1Cl (stereo unspecified),28%,0%,-5%,9%,-4,45µM*
Cc1cnc(NC(=O)Nc2ccc(OCc3ccccc3)cc2)c(Br)c1,5%,30µM*,u,-11%,-2,-1%
S=c1[nH]nc(Nc2cccc(Cl)c2)s1,28%,-22%,-15%,-31%,-55*,1.4µM*
COc1ccc2ccccc2c1C(O)c1nccn1C (stereo unspecified),14%,24µM*,-24%,x,x,4%[59 µM]
CSc1oc(-c2ccccc2)nc1S(=O)(=O)c1ccc(C)cc1,72%,0%,-6%,-23%,10,56µM*
CCOC(=O)c1sc(Nc2ccc(OCC)cc2)nc1C,42%,3%,-5%,-39%,7,-2%
Cc1ccc(S(=O)(=O)N2CCOCC2)cc1NC(=O)COC(=O)c1ccc(Br)cc1,22%,-4%,-3%,x,-3,x
CN(C)C1C(=O)C(C(N)=O)=C(O)[C@@]2(O)C(=O)C3=C(O)c4c(O)ccc(Cl)c4C(O)[C@H]3C[C@@H]12 (stereo partly specified),x,x,x,x,x,-28%[2.33 µM]
C[C@@H]1O[C@@H](O[C@H]2[C@H](O)[C@@H](O)[C@H](Oc3c(-c4ccc(O)c(O)c4)oc4cc(O)cc(O)c4c3=O)O[C@@H]2CO)[C@H](O)[C@H](O)[C@H]1O,28%,-1%,-17%,-37%,-18,-12%[2.33 µM]
CCc1ccc(OCC(=O)NNC(=S)NC(=O)C2CC2)c(Br)c1,11%,-20%,u,u,-5,10µM*
O=C(CSc1nc2ccc([N+](=O)[O-])cc2[nH]1)NC1CCCCCC1,-2%,-12%,-31%,2%,0,45µM*
COc1ccc(OCC(=O)OCc2cc(=O)n3cc(C)sc3n2)cc1,5%,x,-11%,-7%,x,13%[59 µM]
SMILES,HP1b binding inh,PLK1 PBD block,JMJD2A Tudor inh,BAZ2B block,PI5P4K alpha inh,G9a inh
COc1cc(-c2n[nH]c(=S)n2-c2ccc(Br)cc2)cc(OC)c1OC,15%,-7%,50µM*,-1%,-11,x
COc1ccc(C2c3[nH]c4ccccc4c3CCN2CCCn2cccn2)c(C)c1C (stereo unspecified),-17%,-10%,u,u,2,40µM*
Cn1c(SCC(=O)c2ccccc2)nnc1-c1cccc(N)c1,-13%,24µM*,-21%[11.4 µM],-3%,2,-22%
CCC(C(=O)NC1CCCCC1)n1c2ccccc2c2nc(=O)cc(C)n21 (stereo unspecified),44%,-3%,0%,-11%,2,x
O=C(O)c1cccc(C(=O)O)c1Br,4%,0%,89µM*,u,2,9%
Clc1ccccc1CNc1ncnc2c1c(-c1ccccc1)cn2-c1ccccc1,35%,x,-19%,-15%,x,-10%[59 µM]
O=C(CSc1nc2ccccc2n1Cc1ccccc1)N/N=C/c1ccco1,15%,-2%,-6%,-1%,x,1%[59 µM]
CCNc1ncc2nc(CCc3ccccc3)c(=O)n(-c3ccccc3)c2n1,x,x,x,x,x,11%[12.7 µM]
Cc1noc(C)c1C(=O)Nc1ccc(S(=O)(=O)N2CCCCC2)cc1,12%,0%,0%,-4%,-11,-8%
Cc1cccc(-c2nc(=S)c3c(n2Cc2ccco2)CCCC3)c1,1%,u,-15%,-20%,x,u
CC(/C=N/n1c(-c2cc(C)[nH]n2)n[nH]c1=S)=C\c1ccccc1,7%,-9%,u,-37%,6,u
CCC(C(=O)Nc1nccs1)(C(F)(F)F)C(F)(F)F,24%,-6%,-10%,56µM*,x,u
O=C(N[C@H](CO)Cc1ccccc1)[C@H]1O[C@@H](n2ccc(=O)[nH]c2=O)[C@H](O)[C@@H]1O,x,-15%,x,x,1,x
O=C(NC1CCCCC1)C1CCN(S(=O)(=O)c2cccc3nonc23)CC1,6%,-3%,-11%,3%,-7,-12%
COc1ccc(NC(=O)CCCN2C(=O)COc3ccc(C)cc32)cc1OC,-6%,x,-24%,-13%,x,-9%[59 µM]
CCOc1ccc(C(=O)Nc2cc(C)ccn2)cc1,-3%,3µM*,13µM*,1%,u,u
CC(C)c1ccc(OCCCCN2CCCCC2)cc1,u,-8%,0.79µM*,79µM*,-3,-12%
Cc1nn(-c2ccccn2)c2nc(-c3cccs3)cc(C(=O)NCc3ccco3)c12,22%,-20%,u,-11%,-25,45µM*
CCc1c(C)sc(NC(=O)c2cc(-c3ccco3)on2)c1C#N,-14%,27µM*,-19%,-1%,x,13µM*
